Results on eight compounds are retold here after PubChem BioAssay.

Assay [1] in a line: hit retest on RPL19A-GFP reporter strain – cell-based, S. cerevisiae, flow cytometry, cherry picks, mother/daughter gates, confirmation (AID 2270;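 active means GFP response below 50% of the DMSO control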). The note with it: 3 h, at 10 µM, stronger effect = lower value, 100 = same GFP as DMSO wells. In general terms: Flow cytometry measures light scatter and fluorescence of single cells or particles in a stream.
The nature of assay [2]: yeast TOR pathway reporter LAP4-GFP change – cell-based, cherry picks, flow cytometry, mother/daughter gates, confirmation (AID 2271;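 active means GFP response above 150% of the DMSO control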;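 further: ratio of sample to DMSO plate mean so 100% equals DMSO level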). The note with it: S. cerevisiae LAP4-GFP strain, 3 h, at 10 µM, stronger effect = higher value.
Assay [3] in a line: TOR pathway CIT2 reporter hit retest – S. cerevisiae, GFP fusion, cherry picks, mother/daughter gates, confirmation (AID 2274;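 active means GFP response above 150% of the DMSO level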). The following applies: S. cerevisiae CIT2-GFP strain, flow cytometry, 3 h, at 10 µM, stronger effect = higher value.
Assay [4] is described as follows: reduced mouse 2C T cell binding to pMHC/ICAM-1 vesicles – MLPCN validation set, flow cytometry, LFA-1/ICAM-1 modulator project, pilot screen (AID 2523;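 active means response below a set limit, under 55% cells CD8-positive and vesicle-bound, and CD8 cells' 90th-percentile brightness under 279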;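 on vesicle binding response: mean PE anti-B7-1 fluorescence of CD8+ cells relative to row control; 100% = QL9-loaded vesicles with DMSO vehicle in the same plate row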). The note with it: 2C mouse CD8+ T cells, at 7 µM, stronger effect = lower value; double positive events: measured here: CD8+/vesicle+ event percentage.
The nature of assay [5]: calorie-restriction mimetic ROS inhibitors, yeast – validation compound set, pilot screen (AID 2706;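 active means superoxide response below 65% of plate, a cut near 3 SD across the whole screen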;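 further: yeast exposed to compound for one week at 30 degrees C before staining; 100% = mean of all compound wells on the same plate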). The note with it: S. cerevisiae aging, superoxide DHE fluorescence; at 10 µM; stronger effect = lower value.
Assay [6] deals with Beta-adrenergic receptor kinase 1 (Homo sapiens) (UniProt P25098). Kind of assay: GRK2 binders displacing RNA aptamer, biochemical, validation, human GRK2, bead flow cytometry (AID 488806;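 active means aptamer binding inhibition above 30%, about 3 SD of noise from non-fluorescent compounds; inactive means inhibition at or below 30%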). The following applies: bead-bound GRK2, FAM-aptamer displacement, at 10 µM, stronger effect = higher value.
Chain of Beta-adrenergic receptor kinase 1 (Homo sapiens) (P25098 whole entry, looked up): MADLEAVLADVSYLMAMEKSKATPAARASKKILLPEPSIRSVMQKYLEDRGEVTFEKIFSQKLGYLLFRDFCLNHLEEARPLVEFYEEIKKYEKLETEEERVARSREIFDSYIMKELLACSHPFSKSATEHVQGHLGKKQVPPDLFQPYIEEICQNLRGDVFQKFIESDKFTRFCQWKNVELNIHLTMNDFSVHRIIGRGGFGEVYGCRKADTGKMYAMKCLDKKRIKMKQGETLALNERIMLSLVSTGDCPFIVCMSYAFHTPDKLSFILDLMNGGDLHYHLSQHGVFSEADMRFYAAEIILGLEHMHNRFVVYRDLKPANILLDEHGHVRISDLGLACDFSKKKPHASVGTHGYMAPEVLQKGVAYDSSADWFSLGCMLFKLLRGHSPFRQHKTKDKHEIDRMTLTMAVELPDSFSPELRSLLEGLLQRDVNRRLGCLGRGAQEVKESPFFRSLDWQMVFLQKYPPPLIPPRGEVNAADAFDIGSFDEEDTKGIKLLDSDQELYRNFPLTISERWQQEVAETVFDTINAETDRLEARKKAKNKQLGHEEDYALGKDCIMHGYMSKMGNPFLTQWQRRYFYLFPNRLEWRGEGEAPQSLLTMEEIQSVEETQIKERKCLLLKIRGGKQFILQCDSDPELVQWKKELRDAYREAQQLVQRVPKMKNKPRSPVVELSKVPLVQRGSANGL
The target in assay [7] is AP-2 complex subunit beta (Homo sapiens) (UniProt P63010). Briefly: beta-arrestin/AP2 interaction blockers – biochemical, validation set, GST-AP2 beads, flow cytometry, pilot screen (AID 504541;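 active means inhibition above 54%, about 3 SD of non-fluorescent compounds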;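 further: AP2 carries R879A mutation and is captured from E. coli lysate; bead-bound FITC arrestin peptide fluorescence measuring arrestin peptide binding to AP2; 0% = DMSO wells and 100% = excess unlabeled arrestin peptide control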). The following applies: FITC arrestin peptide, at 10 µM, stronger effect = higher value.
A short description of assay [8]: cytosolic pH regulators acting via V-ATPase – S. cerevisiae, pHLuorin, HTS validation (AID 504600; in the data active means response above about 15%;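 further: plate controls were DMSO for no effect and reference compound for full effect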). The note with it: V-ATPase proton transport, at 10 µM, stronger effect = higher value.
Assay [9] concerns anti-desmoglein-3 scFv antibody binding to human DSG3. Kind of assay: blockers of pathogenic pemphigus antibody–desmoglein-3 binding – biochemical, validation compound set, bead-based, flow cytometry, pilot screen (AID 588368;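 active means binding below the plate cutoff, the plate median minus 3 SD, with a reading above zero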;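 further: signal is the median channel fluorescence of bead-bound GFP antibody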). The following applies: Protein G beads, DSG3-Fc, scFv-GFP binding, at 10 µM, stronger effect = lower value.
Assay [10] deals with Botulinum neurotoxin type F light chain protease (Clostridium botulinum). Briefly: Clostridium botulinum type F light chain protease inhibitors, microsphere substrate cleavage, validation (AID 588459). The note with it: multiplex microsphere protease substrate cleavage assay, flow cytometry; at 10 µM; stronger effect = higher value.
Assay [11] deals with Botulinum neurotoxin type A (Clostridium botulinum) (UniProt P0DPI0). Kind of assay: BoNT/A light chain protease inhibitors, biochemical, multiplex microsphere flow cytometry, validation set (AID 588460). The following applies: at 10 µM, stronger effect = higher value.
The target of assay [12] is Lethal factor (Bacillus anthracis) (UniProt P15917). Kind of assay: Bacillus anthracis lethal factor inhibition, microsphere flow cytometry protease assay, validation at 10 µM (AID 588461). The following applies: multiplex microsphere protease cleavage assay, stronger effect = higher value.
Chain of Lethal factor (Bacillus anthracis) (P15917 whole entry, looked up): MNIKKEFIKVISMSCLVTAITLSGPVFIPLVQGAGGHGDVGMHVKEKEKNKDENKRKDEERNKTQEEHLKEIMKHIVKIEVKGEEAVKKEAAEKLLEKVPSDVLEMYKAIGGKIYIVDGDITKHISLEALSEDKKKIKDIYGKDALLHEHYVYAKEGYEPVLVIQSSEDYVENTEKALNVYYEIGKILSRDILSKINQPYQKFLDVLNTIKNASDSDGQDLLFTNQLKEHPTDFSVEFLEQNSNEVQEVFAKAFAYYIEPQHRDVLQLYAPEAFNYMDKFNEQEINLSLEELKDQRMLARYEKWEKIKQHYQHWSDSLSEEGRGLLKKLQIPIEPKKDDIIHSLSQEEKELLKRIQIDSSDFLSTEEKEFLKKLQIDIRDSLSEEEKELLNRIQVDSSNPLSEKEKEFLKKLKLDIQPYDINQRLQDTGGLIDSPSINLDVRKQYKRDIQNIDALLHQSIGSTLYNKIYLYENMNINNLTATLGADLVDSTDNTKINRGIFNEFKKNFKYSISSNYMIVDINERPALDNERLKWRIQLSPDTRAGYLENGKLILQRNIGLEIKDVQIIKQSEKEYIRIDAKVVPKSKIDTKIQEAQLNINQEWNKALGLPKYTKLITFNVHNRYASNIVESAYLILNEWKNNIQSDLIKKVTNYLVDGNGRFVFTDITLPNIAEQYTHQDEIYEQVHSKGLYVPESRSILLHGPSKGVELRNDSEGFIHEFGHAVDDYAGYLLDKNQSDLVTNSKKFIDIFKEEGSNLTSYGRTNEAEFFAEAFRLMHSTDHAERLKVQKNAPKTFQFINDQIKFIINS
Assay [13] can be described thus: Nile Red efflux blockade in pump-expressing yeast – validation compound set, multiplex, phenotypic, pilot screen (AID 588506;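 active means efflux inhibition above 0.42, the validation set average plus 4 SD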;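 further: Nile Red retained in cells so higher fluorescence means more efflux inhibition; 0 = negative control wells and 1 = enniatin B 25 µM full block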). The following applies: S. cerevisiae pump-expressing triplex, Nile Red efflux flow cytometry; at 10 µM; stronger effect = higher value.
Assay [14] can be described thus: AML differentiation inducers, ER-HoxA9 marrow cells – cell-based, GFP/MAC1 double positive, flow cytometry, validation set, primary screen (AID 588685;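 active means differentiation response of at least 50%, scaled between solvent and reference control, from cells with both markers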;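 further: compound exposure lasts four days before antibody staining and flow analysis; 0% = DMSO wells and 100% = 5 µM fulvestrant positive control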). The note with it: stronger effect = higher value.
Assay [15] has as its target Integrin beta-1 (Homo sapiens) + Integrin alpha-4 (Homo sapiens) (UniProt P13612+P05556). Briefly: alpha4beta1 integrin LIBS antibody binding reduction – U937 cells, HUTS-21 mAb, flow cytometry, validation set, VLA-4 allosteric modulator project, pilot screen (AID 2674;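 active means inhibition above 50%, about 3 SD of the validation set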;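 further: antibody binding induced by the VLA-4 ligand LDV present at three times its Kd; 0% = LDV ligand with antibody and no compound and 100% = antibody without LDV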). The following applies: HUTS-21 LIBS mAb binding, at 6.7 µM, stronger effect = higher value.
In assay [16] the target is ATP-binding cassette sub-family B member 6 (Homo sapiens) (UniProt Q9NP58). Kind of assay: blockers of ABCB6-driven porphyrin uptake – K562-ABCB6 cells, flow cytometry, validation set, pilot screen (AID 588550;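 active means inhibition above the screen-wide mean plus 3 SD, about 51%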;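 further: 0% = DMSO wells and 100% = benzethonium chloride 70 µM positive control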). The following applies: K562-ABCB6 porphyrin accumulation, 1 h, at 10 µM, stronger effect = higher value.
Chain of ATP-binding cassette sub-family B member 6 (Homo sapiens) (Q9NP58 whole entry, looked up): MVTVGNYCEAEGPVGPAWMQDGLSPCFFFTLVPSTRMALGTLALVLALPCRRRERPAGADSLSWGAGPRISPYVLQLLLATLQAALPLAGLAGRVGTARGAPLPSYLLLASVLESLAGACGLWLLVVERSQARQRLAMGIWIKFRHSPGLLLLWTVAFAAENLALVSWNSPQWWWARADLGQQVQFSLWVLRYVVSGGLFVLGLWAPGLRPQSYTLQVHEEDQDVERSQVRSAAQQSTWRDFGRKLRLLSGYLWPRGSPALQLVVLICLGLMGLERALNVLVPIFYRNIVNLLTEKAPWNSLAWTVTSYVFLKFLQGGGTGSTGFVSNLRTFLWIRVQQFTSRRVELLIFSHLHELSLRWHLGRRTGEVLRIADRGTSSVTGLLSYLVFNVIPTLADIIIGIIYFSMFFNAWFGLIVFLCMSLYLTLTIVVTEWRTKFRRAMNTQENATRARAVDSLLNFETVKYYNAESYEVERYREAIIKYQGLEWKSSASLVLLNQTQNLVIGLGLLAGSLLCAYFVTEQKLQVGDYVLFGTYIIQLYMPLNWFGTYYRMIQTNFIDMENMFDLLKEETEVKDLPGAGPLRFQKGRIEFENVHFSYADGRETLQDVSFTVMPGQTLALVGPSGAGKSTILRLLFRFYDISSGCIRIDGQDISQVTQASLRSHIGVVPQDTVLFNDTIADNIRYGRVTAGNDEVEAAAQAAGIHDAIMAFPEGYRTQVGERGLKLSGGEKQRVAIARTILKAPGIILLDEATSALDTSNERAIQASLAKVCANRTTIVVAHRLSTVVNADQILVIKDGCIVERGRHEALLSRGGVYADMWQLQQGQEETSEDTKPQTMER
[17] abbreviates: measured here: daughter cell gate.
Setting [18] is: measured here: mother cell gate.
The mark [19] stands for this setting: measured here: daughter cell gate response.
Where [20] appears, read: measured here: mother cell gate response.

Structures are written as SMILES. Where “and” joins values, the source holds several entries; their conditions need not be identical. Equal entries are not always repeated. Calls of active or inactive are those of the source. Unless noted, how the calls were made is not given here.

Chain of Integrin beta-1 (Homo sapiens) + Integrin alpha-4 (Homo sapiens) (P05556 whole entry, looked up): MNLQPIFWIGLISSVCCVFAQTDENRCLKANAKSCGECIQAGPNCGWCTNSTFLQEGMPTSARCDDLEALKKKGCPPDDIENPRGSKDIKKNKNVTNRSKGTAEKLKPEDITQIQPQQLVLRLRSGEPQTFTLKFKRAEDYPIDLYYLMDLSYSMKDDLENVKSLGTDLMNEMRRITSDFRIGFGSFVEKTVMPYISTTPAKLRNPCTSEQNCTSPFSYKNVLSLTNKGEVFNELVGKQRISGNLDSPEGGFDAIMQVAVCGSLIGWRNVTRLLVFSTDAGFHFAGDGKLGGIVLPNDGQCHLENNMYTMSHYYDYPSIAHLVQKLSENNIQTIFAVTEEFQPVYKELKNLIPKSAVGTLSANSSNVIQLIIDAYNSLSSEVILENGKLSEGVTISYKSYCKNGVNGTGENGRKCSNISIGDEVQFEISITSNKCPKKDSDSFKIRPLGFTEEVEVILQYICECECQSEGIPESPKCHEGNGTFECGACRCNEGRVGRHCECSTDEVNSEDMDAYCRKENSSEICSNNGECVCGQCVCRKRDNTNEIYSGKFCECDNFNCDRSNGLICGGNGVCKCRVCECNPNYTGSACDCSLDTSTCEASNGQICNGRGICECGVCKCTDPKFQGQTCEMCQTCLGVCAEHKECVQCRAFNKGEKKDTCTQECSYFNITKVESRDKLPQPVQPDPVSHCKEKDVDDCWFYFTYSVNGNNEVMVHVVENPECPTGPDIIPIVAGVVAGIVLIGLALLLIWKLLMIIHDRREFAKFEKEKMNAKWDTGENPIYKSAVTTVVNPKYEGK
Chain of Integrin beta-1 (Homo sapiens) + Integrin alpha-4 (Homo sapiens) (P13612 whole entry, looked up): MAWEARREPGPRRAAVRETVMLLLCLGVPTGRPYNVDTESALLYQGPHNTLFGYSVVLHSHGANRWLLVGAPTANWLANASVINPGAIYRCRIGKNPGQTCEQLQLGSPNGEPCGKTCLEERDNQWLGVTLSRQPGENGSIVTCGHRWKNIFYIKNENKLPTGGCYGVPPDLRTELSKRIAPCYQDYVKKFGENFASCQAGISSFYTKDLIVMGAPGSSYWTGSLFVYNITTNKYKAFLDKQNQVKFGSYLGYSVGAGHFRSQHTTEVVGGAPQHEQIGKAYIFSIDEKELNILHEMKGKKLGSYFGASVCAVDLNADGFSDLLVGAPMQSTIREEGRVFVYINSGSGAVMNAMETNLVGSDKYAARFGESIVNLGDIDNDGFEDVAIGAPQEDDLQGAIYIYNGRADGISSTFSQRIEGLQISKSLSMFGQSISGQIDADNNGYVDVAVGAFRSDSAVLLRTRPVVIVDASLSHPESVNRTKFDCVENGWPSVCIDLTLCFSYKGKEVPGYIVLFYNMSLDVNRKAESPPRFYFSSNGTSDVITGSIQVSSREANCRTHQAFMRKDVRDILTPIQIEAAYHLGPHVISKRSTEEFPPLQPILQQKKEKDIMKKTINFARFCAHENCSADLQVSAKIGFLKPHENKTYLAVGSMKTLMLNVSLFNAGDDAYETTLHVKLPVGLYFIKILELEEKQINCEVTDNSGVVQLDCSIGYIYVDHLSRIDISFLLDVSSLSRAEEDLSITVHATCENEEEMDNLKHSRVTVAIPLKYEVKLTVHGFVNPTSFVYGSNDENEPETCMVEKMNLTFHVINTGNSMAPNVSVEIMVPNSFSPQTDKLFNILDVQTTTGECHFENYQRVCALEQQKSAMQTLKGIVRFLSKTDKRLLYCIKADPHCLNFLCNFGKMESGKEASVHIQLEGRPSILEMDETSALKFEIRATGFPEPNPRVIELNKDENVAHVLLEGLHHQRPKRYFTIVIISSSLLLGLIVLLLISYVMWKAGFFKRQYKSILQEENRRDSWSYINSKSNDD

On to `Nc1ccc(N=Nc2ccccc2)cc1`, for which the GFP response vs DMSO is 98.4% (inactive) in assay [1], 98.4% in [1] (setting [17]) and 96.2% in assay [1] (setting [18]). The GFP response relative to DMSO in assay [2] is 110% (inactive); in assay [2] (setting [19]) it was 106%; in [2] (setting [20]), 111%. Also, the figures for the GFP response, % of DMSO in assay [3], in assay [3] (setting [17]) and in assay [3] (setting [18]) were 100% (inactive), 93.8% and 99.3%, respectively.
In the case of `O=C1NC(=O)N(Cc2ccco2)C(=O)/C1=C\c1ccc(-c2ccc(F)cc2)o1`, the GFP response vs DMSO in assay [1] is 96.9% (inactive); in assay [1] (setting [17]) it was 97.6%; in assay [1] (setting [18]), 94%. Moreover, the results for the GFP response relative to DMSO in assay [2], in assay [2] (setting [19]) and in [2] (setting [20]) were 119% (inactive), 115% and 121%, respectively. For the same compound, the figures for the GFP response, % of DMSO in assay [3], in [3] (setting [17]) and in assay [3] (setting [18]) were 91.7% (inactive), 99.3% and 83.7%, respectively.
Usually inhibition stands for the drop in the measured response relative to a control, in per cent. `Cc1c2ccncc2c(C)c2c1[nH]c1ccccc12` showed a double positive events in [4] of 61%. The vesicle binding response in [4] was 710% (inactive). The superoxide response (% of plate) in [5] was 84.9% (inactive). Further, in assay [6], the aptamer binding inhibition was -5% (inactive). Besides, the inhibition is 5.87% (inactive) in [7], 2.4% (inactive) in [10], 2.8% (inactive) in assay [11] and 2% (inactive) in [12]. Besides, the response in assay [8] is -2.57% (inactive). Besides, in [9], the binding (% of control) is 180% (inactive). For the same compound, the efflux inhibition (fraction of control) in [13] was 0.3 (inactive). Further, the differentiation response in assay [14] is 18% (inactive).
`C[C@H]1CCCC(=O)CCCCCc2cc(O)cc(O)c2C(=O)O1` came in with a double positive events in [4] of 60.2%. Moreover, in assay [4], the vesicle binding response was 160% (inactive). For the same compound, the inhibition in assay [15] is 0.59% (inactive); in assay [7], -10.7% (inactive); in assay [10], -0.4% (inactive); in assay [11], -1.7% (inactive); in assay [12], 4.1% (inactive); in [16], 0% (inactive). The superoxide response (% of plate) in assay [5] was 101% (inactive). In addition, in [6], the aptamer binding inhibition was -1% (inactive). The response in assay [8] was 6% (inactive). The binding (% of control) in assay [9] is 106% (inactive). Also, the efflux inhibition (fraction of control) in assay [13] is -0.13 (inactive). Moreover, in assay [14], the differentiation response is 5.85% (inactive).
`CN1[C@@H]2CC(OC(=O)[C@H](CO)c3ccccc3)C[C@H]1[C@@H]1O[C@@H]12` (stereo partly specified): the inhibition in [10] was -2.9% (inactive); in assay [11], -2.7% (inactive) and -1% (inactive).
Take `CCN(CC)CC#CCOC(=O)C(O)(c1ccccc1)C1CCCCC1` (stereo unspecified): the inhibition in assay [10] is -1.7% (inactive); in assay [11], 0.6% (inactive).
`CC12CN3CC(c4ccccc4)(CN(C1)C31CCCCC1)C2=O`: in assay [4], the double positive events worked out at 60.1%. The vesicle binding response in assay [4] was 232% (inactive). Also, the inhibition in [15] was 9.13% (inactive); in [7], -0.95% (inactive); in [10] it was 2.1% (inactive); in assay [11] it was -0.1% (inactive); in assay [12], -2.8% (inactive); in [16] it was -51% (inactive). Moreover, the superoxide response (% of plate) in assay [5] was 90.5% (inactive). Further, the aptamer binding inhibition in [6] is 4% (inactive). Further, the response in assay [8] was 0.31% (inactive). For the same compound, the binding (% of control) in assay [9] is 99.5% (inactive). Also, the efflux inhibition (fraction of control) in assay [13] is -0.03 (inactive). Further, the differentiation response in assay [14] is 13.6% (inactive).
Consider `CCCC(C)(COC(N)=O)COC(=O)NC(C)C` (stereo unspecified), for which the double positive events in assay [4] came to 64.3%. In addition, in [4], the vesicle binding response is 111% (inactive). The inhibition was 23.6% (inactive) in assay [15]; -2.17% (inactive) in assay [7]; 0.5% (inactive) in assay [10]; 1.4% (inactive) in assay [11]; 6.3% (inactive) in assay [12]; 6% (inactive) in assay [16]. In assay [5], the superoxide response (% of plate) is 94.5% (inactive). In assay [6], the aptamer binding inhibition was 6% (inactive). Besides, the response in assay [8] is 9.22% (inactive). The binding (% of control) in assay [9] is 101% (inactive). In addition, in assay [13], the efflux inhibition (fraction of control) was -0.13 (inactive). Besides, the differentiation response in assay [14] is 44.3% (inactive).
